Among the test systems are SR leukemia; RPMI-8226 leukemia; OVCAR-8 ovarian; OVCAR-5 ovarian; SK-OV-3 ovarian; IGROV1 ovarian; OVCAR-3 ovarian; HS 578T breast; NCI/ADR-RES ovarian; T-47D breast; BT-549 breast; MDA-MB-435 melanoma; SW-620 colon; MCF7 breast; HCT-116 colon; HCC-2998 colon; KM12 colon; OVCAR-4 ovarian.
What all share (experiment): NCI-60 one-dose screen, 48 h (100 = growth as untreated, 0 = no growth, -100 = all killed)
What all share (conditions): 10 µM unless noted

This is part of a sample that, as a whole, favours compounds with a hit. Of some 83,000 tested, about 20% had one in any assay.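 Single-dose data. Exposure time 48 hours. Values below 10 considered active.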 Unmarked numbers belong to inactive results. Active and inactive are the calls of the source.

Turning to `CCOC(=O)c1ccc(NC(=O)N2CC(C)OC(C)C2)cc1` (centres undefined), the growth in the assay on SR leukemia was 98.7%; with RPMI-8226 leukemia, 63.1%; in the assay with OVCAR-8 ovarian it was 101%; in the assay with OVCAR-5 ovarian it was 94%; in the assay with SK-OV-3 ovarian, 99.5%; with IGROV1 ovarian, 73.6%. Moreover, the growth in the assay with OVCAR-3 ovarian was 109%; in the assay on HS 578T breast it was 101%; in the assay with NCI/ADR-RES ovarian it was 100%; with T-47D breast it was 94.4%; with BT-549 breast, 97.8%; with MDA-MB-435 melanoma, 105%. The growth is 106% with SW-620 colon; 96.4% with MCF7 breast; 102% in the assay on HCT-116 colon; 105% in the assay with HCC-2998 colon; 108% in the assay with KM12 colon.
For the compound `N=C(N)c1ccc(-c2cc(Cl)cc(Cl)c2)cn1`, the growth is 55% with SR leukemia; 82.8% in the assay with RPMI-8226 leukemia; 99.2% with OVCAR-8 ovarian; 89.4% with OVCAR-5 ovarian; 97.1% in the assay on OVCAR-4 ovarian; 89.1% in the assay on IGROV1 ovarian. Moreover, the growth with OVCAR-3 ovarian is 97.4%; with HS 578T breast, 87.2%; in the assay with NCI/ADR-RES ovarian it was 94.2%; with T-47D breast, 83.7%; in the assay on BT-549 breast, 94.5%; in the assay on MDA-MB-435 melanoma, 56.7%. The growth is 82.6% in the assay with SW-620 colon; 75.9% in the assay on MCF7 breast; 92% with HCT-116 colon; 67.5% with HCC-2998 colon; 89.8% in the assay with KM12 colon.
For the compound `O=C1/C(=C/c2ccccc2)CN(C(=O)CCN2CCC(=NO)CC2)C/C1=C\c1ccccc1`, the growth in the assay on SR leukemia is 7.97% (active); in the assay with RPMI-8226 leukemia it was -28.6% (active); in the assay with OVCAR-8 ovarian, 13.6%; in the assay with OVCAR-5 ovarian, 5.29% (active); in the assay on SK-OV-3 ovarian, 77.5%; in the assay with IGROV1 ovarian, -5.65% (active). Besides, the growth was -27% (active) in the assay on OVCAR-3 ovarian; 17% with HS 578T breast; 14.6% in the assay on NCI/ADR-RES ovarian; -2.11% (active) with T-47D breast; 2.46% (active) with BT-549 breast; -58.1% (active) with MDA-MB-435 melanoma. Besides, the growth is -52% (active) in the assay on SW-620 colon; -21.5% (active) in the assay with MCF7 breast; -68.7% (active) with HCT-116 colon; -65.5% (active) with HCC-2998 colon; -63.1% (active) in the assay with KM12 colon.
On to `COc1cc(/C=C/c2cc(/C=C/c3ccc(O)c(OC)c3)n(C(N)=O)n2)ccc1O`, for which the growth in the assay with SR leukemia is -3.77% (active); in the assay on RPMI-8226 leukemia, -44% (active); with OVCAR-8 ovarian, -6.69% (active); in the assay on OVCAR-5 ovarian, -30.7% (active); with OVCAR-4 ovarian, -6.24% (active); with IGROV1 ovarian, 1.18% (active). The growth was -72.7% (active) in the assay on OVCAR-3 ovarian; -11.3% (active) in the assay with HS 578T breast; 7.68% (active) in the assay with NCI/ADR-RES ovarian; -7.56% (active) with T-47D breast; -46% (active) in the assay with MDA-MB-435 melanoma; 0.998% (active) in the assay with SW-620 colon. Further, the growth in the assay with MCF7 breast is -16.4% (active); in the assay on HCT-116 colon it was -39.2% (active); with HCC-2998 colon, 7.85% (active); with KM12 colon, 3.47% (active).
As for `O=C(Oc1ccccc1[N+](=O)[O-])C1CCCN1C(=O)OCc1ccccc1` (centres undefined), the growth with SR leukemia was 82.4%; in the assay on RPMI-8226 leukemia it was 97.3%; in the assay on OVCAR-8 ovarian it was 97.5%; with OVCAR-5 ovarian it was 109%; with SK-OV-3 ovarian, 108%; in the assay on IGROV1 ovarian, 109%. The growth was 110% in the assay with OVCAR-3 ovarian; 112% with HS 578T breast; 92.7% in the assay with NCI/ADR-RES ovarian; 110% with T-47D breast; 89.6% in the assay on BT-549 breast; 104% in the assay with MDA-MB-435 melanoma. Moreover, the growth in the assay on SW-620 colon is 105%; in the assay with MCF7 breast, 95.6%; with HCT-116 colon it was 87%; with HCC-2998 colon it was 101%; in the assay with KM12 colon, 107%.
As to `COc1ccc(S(=O)(=O)n2ccc(-c3ccc4c(c3)CCC(C)(C)O4)n2)cc1OC`, the growth with SR leukemia is 60.2%; in the assay on RPMI-8226 leukemia, 59%; with OVCAR-8 ovarian, 74.6%; with OVCAR-5 ovarian, 105%; in the assay with OVCAR-4 ovarian it was 46%; in the assay with IGROV1 ovarian it was 84.3%. Also, the growth is 70.9% in the assay with OVCAR-3 ovarian; 91.5% in the assay on HS 578T breast; 56.5% with NCI/ADR-RES ovarian; 43.7% with T-47D breast; 79.6% with MDA-MB-435 melanoma; 79.9% with SW-620 colon. In addition, the growth with MCF7 breast is 64.3%; with HCT-116 colon, 61.5%; in the assay on HCC-2998 colon, 78.9%; with KM12 colon, 71.4%.
Regarding `O=[N+]([O-])c1ccc(/C=C/C2(CCl)OCCO2)cc1`, the growth in the assay with SR leukemia was 1.55% (active); in the assay on RPMI-8226 leukemia, 68.5%; in the assay on OVCAR-8 ovarian it was 82.4%; with OVCAR-5 ovarian it was 111%; with OVCAR-4 ovarian, 102%; with SK-OV-3 ovarian it was 103%. The growth in the assay with OVCAR-3 ovarian was 112%; in the assay on HS 578T breast, 109%; in the assay with NCI/ADR-RES ovarian, 98.8%; with T-47D breast, 95.1%; in the assay with SW-620 colon, 86.5%; in the assay with MCF7 breast, 106%. Also, the growth with HCT-116 colon is 61.3%; with HCC-2998 colon, 98.5%; in the assay on KM12 colon, 104%.
Turning to `COc1cc(-c2nn(C(=O)NS(=O)(=O)c3ccccc3)cc2-c2ccncc2)ccc1Cl`, the growth in the assay on SR leukemia was 89.1%; in the assay on RPMI-8226 leukemia it was 74.2%; in the assay on OVCAR-8 ovarian, 20.4%; in the assay with OVCAR-5 ovarian it was 99.9%; in the assay on SK-OV-3 ovarian it was 82.1%; in the assay on IGROV1 ovarian, 78.6%. In addition, the growth was 106% in the assay on OVCAR-3 ovarian; 79.4% in the assay on HS 578T breast; 82.3% with NCI/ADR-RES ovarian; 62.6% with T-47D breast; 53.9% in the assay on BT-549 breast; 85.5% in the assay on MDA-MB-435 melanoma. For the same compound, the growth in the assay on SW-620 colon is 112%; in the assay with MCF7 breast, 94.6%; in the assay on HCT-116 colon, 84.6%; with HCC-2998 colon, 109%; in the assay with KM12 colon it was 94.5%.
For the compound `OC(c1cc2cc(Br)ccc2c2cc(Br)ccc12)C1CCCCN1` (centres undefined), the growth with SR leukemia was -74.1% (active); in the assay on RPMI-8226 leukemia it was -38.9% (active); with OVCAR-8 ovarian, -69.4% (active); with OVCAR-5 ovarian, -76.5% (active); in the assay on SK-OV-3 ovarian, -55.4% (active); in the assay with IGROV1 ovarian, -67% (active). The growth in the assay with OVCAR-3 ovarian is -91.9% (active); in the assay with HS 578T breast, -53.1% (active); with NCI/ADR-RES ovarian it was -65.1% (active); in the assay with T-47D breast, -75.3% (active); in the assay with BT-549 breast, 69%; in the assay with MDA-MB-435 melanoma it was -78% (active). The growth is -75% (active) in the assay on SW-620 colon; -88.2% (active) with MCF7 breast; -72.7% (active) with HCT-116 colon; -81.5% (active) in the assay with HCC-2998 colon; -91.7% (active) in the assay on KM12 colon.

These data come from PubChem BioAssay (NCI).
